Data published in PubChem BioAssay (Tox21).
Inconclusive results are not listed. Entries that show only a call come without a potency. Active and inactive are the calls of the source. Calls follow the shape of the dose curve; as a rule, active = well fitted cell-killing curve with a large enough effect in the repeat runs; inconclusive = weak or mixed curves, or effect the other way; inactive = flat fitted curve, though single readings scatter.

Columns and labels:
[1] = cAMP Responsive Elements (CRE) small molecule agonists, cell-based qHTS assay: qHTS cell viability counter screen (AID 2060914);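 also: viability read after 3 h of compound exposure; nearly all actives have a fitted effect of over 50% in size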
In short: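 HEK 293T CRE-bla; DMEM + 10% dialyzed FBS, 25 mM HEPES; 18 h pre-incubation; compound 3 h, 37 °C/5% CO2; CellTiter-Glo added after reporter read; luminescence after 30 min RT.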

[2] = cAMP Responsive Elements (CRE) small molecule antagonists, cell-based qHTS assay: qHTS cell viability counter screen (AID 2060913); also: nearly all actives have a fitted effect of over 40% in size
In short: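 HEK293T CRE-bla, 2,000 cells/well, 18 h preincubation; cpd in DMSO + NKH477 0.25 uM final, 3 h 37 C/5% CO2; LiveBLAzer 2 h RT, then CellTiter-Glo 30 min RT, luminescence.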

Compound	Potency [1]	Potency [2]
N#Cc1cc(I)c(O)c(I)c1	inactive	
Cc1ccc(C)c2ccccc12	inactive	inactive
CCOC(=O)COc1cc(-c2nn(C)c(OC(F)F)c2Cl)c(F)cc1Cl	inactive	inactive
CCC(=O)c1ccccc1	inactive	
COP(=S)(OC)Oc1ccc(S(=O)(=O)N(C)C)cc1	inactive	inactive
O=C(O)c1cc(Oc2ccc(C(F)(F)F)cc2Cl)ccc1[N+](=O)[O-]	inactive	inactive
Sc1ccccc1	inactive	inactive
O=C(CCN1CC1)OCC(CO)(COC(=O)CCN1CC1)COC(=O)CCN1CC1	inactive	inactive
CNP(=O)(OC)Oc1ccc(C(C)(C)C)cc1Cl (centres undefined)	inactive	inactive
CCCCc1ccc(O)cc1	inactive	
ClCCCCBr	inactive	inactive
FC(F)C(F)(F)OCC(Cn1cncn1)c1ccc(Cl)cc1Cl (centres undefined)	inactive	
Oc1c(I)cc(I)cc1I	inactive	
COc1ccc2c(c1OC)C(=O)O[C@H]2[C@@H]1c2cc3c(cc2CCN1C)OCO3	inactive	
CN1[C@@H]2CC[C@H]1CC(O)C2 (some centres undefined)	inactive	inactive
CNC(=O)N(C)c1nnc(C(C)(C)C)s1	inactive	inactive
CCC[CH2][Sn]([CH2]CCC)([O]C(C)=O)[O]C(C)=O	inactive	
CNC(C)(C)Cc1ccccc1	inactive	inactive
